# About 83,000 compounds went through this panel and 20% of them were active in at least one assay; those are over-represented in the sample as a whole.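 Percent growth is the endpoint: 0 to 100 indicates growth inhibition (40 means 60% inhibition), 0 means no net growth, and negative values indicate cell death.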 Values without a mark were called inactive. The source made the active and inactive calls. The calls were made as follows: active = growth percent below 10; inactive = the rest.
# How the values were obtained:
# Assay in all cases: NCI-60 one-dose screen, 48 h (100 = growth as untreated, 0 = no growth, -100 = all killed)
# HCT-15 colon = details: 10 µM unless noted
# HT29 colon = details: 10 µM unless noted
# SNB-75 CNS = details: 10 µM unless noted
# SNB-19 CNS = details: 10 µM unless noted
# U251 CNS = details: 10 µM unless noted
# PC-3 prostate = details: 10 µM unless noted
# SK-MEL-5 melanoma = details: 10 µM unless noted
# LOX IMVI melanoma = details: 10 µM unless noted
# SK-MEL-28 melanoma = details: 10 µM unless noted
# SK-MEL-2 melanoma = details: 10 µM unless noted
# SN12C renal = details: 10 µM unless noted
# UO-31 renal = details: 10 µM unless noted
# TK-10 renal = details: 10 µM unless noted
# ACHN renal = details: 10 µM unless noted
# CAKI-1 renal = details: 10 µM unless noted
# A498 renal = details: 10 µM unless noted
# MOLT-4 leukemia = details: 10 µM unless noted
# UACC-62 melanoma = details: 10 µM unless noted
# EKVX NSCLC = details: 10 µM
# CCRF-CEM leukemia = details: 10 µM
SMILES,growth (HCT-15 colon),growth (HT29 colon),growth (SNB-75 CNS),growth (SNB-19 CNS),growth (U251 CNS),growth (PC-3 prostate),growth (SK-MEL-5 melanoma),growth (LOX IMVI melanoma),growth (SK-MEL-28 melanoma),growth (SK-MEL-2 melanoma),growth (SN12C renal),growth (UO-31 renal),growth (TK-10 renal),growth (ACHN renal),growth (CAKI-1 renal),growth (A498 renal),growth (MOLT-4 leukemia),growth (UACC-62 melanoma),growth (EKVX NSCLC),growth (CCRF-CEM leukemia)
COC(=O)C(N)CC(C)C (stereo not given),103%,102%,93.9%,100%,98%,97.9%,103%,95.8%,108%,101%,17.6%,90.5%,90.6%,97.4%,99.7%,105%,91.9%,,,
Oc1ccccc1/C=N/N=C\c1ccccc1Cl,95.5%,97.5%,86.7%,91.5%,93.4%,88.1%,,86.2%,105%,102%,92.6%,40.5%,132%,95.8%,86.8%,141%,61.3%,92.1%,75.9%,1.42% (active)
CCC(C)[C@H](NC(=O)Nc1cc(C(F)(F)F)cc(C(F)(F)F)c1)C(=O)N[C@@H](Cc1cn(C)cn1)C(=O)OC (stereo not given in full),-83.2% [100 µM] (active),-83.6% [100 µM] (active),-100% [100 µM] (active),-98.5% [100 µM] (active),-98% [100 µM] (active),-93.7% [100 µM] (active),-97.9% [100 µM] (active),,-95.3% [100 µM] (active),-92.4% [100 µM] (active),-82% [100 µM] (active),-95.3% [100 µM] (active),-98.7% [100 µM] (active),-98.4% [100 µM] (active),-99.6% [100 µM] (active),-94.4% [100 µM] (active),-54.9% [100 µM] (active),-98.8% [100 µM] (active),,
CCCCCCCCCCC1OC(C)CC(C)O1 (stereo not given),102%,106%,95.4%,109%,105%,101%,107%,,102%,105%,103%,90.9%,100%,97.8%,95.7%,102%,86.7%,107%,,
NC(N)=N/N=C/c1cccc(Br)c1,105%,103%,92.3%,101%,110%,90.1%,84.7%,,112%,103%,101%,79.5%,100%,108%,,,91.2%,107%,103%,101%
COc1ccc2nc3cc(Cl)ccc3c(NCCCNC(C)=O)c2c1,23.6%,27%,68.9%,43.4%,32.3%,39.6%,,15.9%,38.8%,52.3%,38.1%,21.2%,44.2%,16.1%,40.6%,22.6%,26.5%,42.6%,68.5%,39%
COCC(=O)NNc1[nH]c(-c2ccc(OC)cc2)cc1C#N,107%,110%,120%,114%,103%,97%,,110%,120%,108%,112%,95.4%,92.7%,110%,105%,116%,81.8%,99.4%,112%,55.9%
COc1ccccc1CNCCCN1C(=O)c2ccc3c4c(ccc(c24)C1=O)C(=O)N(CCCNCc1ccccc1OC)C3=O,-69.2% (active),-59.5% (active),-95.7% (active),-68.8% (active),-89.5% (active),-59.9% (active),-100% (active),,-90.6% (active),-80.5% (active),-78.2% (active),-84% (active),-77.9% (active),-46.8% (active),-29.1% (active),,-37% (active),-72.5% (active),-63.6% (active),-12.7% (active)
Nc1ccc(S(=O)(=O)c2ccc(NO)cc2)cc1,116%,101%,87.8%,97.1%,101%,96.8%,102%,,105%,93.2%,121%,84.2%,131%,114%,102%,114%,95.9%,115%,90.5%,91.8%
CCCCS(=O)(=O)c1cc(Nc2ccc(O)c3c2C(=O)c2ccccc2C3=O)ccc1C,66.8%,51.5%,106%,66.7%,80.7%,80.7%,-13.5% (active),,71.5%,92.5%,71.5%,54.8%,116%,92.2%,,126%,61.2%,32.8%,,59.7%
Cc1ncc(C(=O)Nc2ccc(CN3CCN(C)CC3)c(C(F)(F)F)c2)cc1C#Cc1c(N)ncc2ccccc12,-90.8% (active),-89% (active),-90.6% (active),-100% (active),-99.6% (active),-76.7% (active),,-89.9% (active),-96.5% (active),-76.9% (active),-99.1% (active),-99.1% (active),-99.4% (active),-100% (active),2.22% (active),-98% (active),-67.6% (active),-82.3% (active),-89.5% (active),-48.3% (active)
CNc1ccc(Nc2ccc(S(=O)(=O)O)cc2)c2c1C(=O)c1ccccc1C2=O,98.6%,105%,101%,104%,96.6%,101%,99.9%,,112%,130%,92.8%,102%,126%,98.7%,91.9%,113%,106%,94.6%,,89.2%
COc1ccc(Oc2[nH]n(C3=Nc4ccccc4Sc4ccccc43)c(=O)c2C#N)cc1,101%,113%,121%,101%,107%,82.8%,84.8%,,108%,101%,102%,87.9%,108%,89.5%,92.4%,,107%,69.9%,94.4%,92.8%
CCOC(=O)C1CCCN1C(=O)C1(NC(C)=O)CCCC1 (stereo not given),106%,124%,95.7%,125%,104%,95.6%,109%,,114%,110%,118%,88.5%,107%,117%,,,116%,121%,100%,97.4%
CC(C)OC(=O)[C@H](C)N[P@@](=O)(OC[C@@]1(C)O[C@@H](n2cc(F)c(N)nc2=O)C[C@@H]1O[P@](=O)(N[C@@H](C)C(=O)OC(C)C)Oc1ccccc1)Oc1ccccc1,106%,86%,78.3%,73.8%,93.2%,71.4%,,80.8%,93.5%,122%,72.6%,98.6%,101%,92.4%,94.6%,45%,67.5%,99.3%,109%,61.4%
O=C(CCl)c1ccc2c(c1)CCCC2,69.6%,103%,114%,108%,96.5%,95.7%,106%,,105%,80.3%,96.5%,91.2%,86.7%,98.4%,74.9%,101%,68.6%,98.5%,,
Clc1ccc(N/N=C/c2ccccn2)nc1,20.6%,27.3%,21.7%,28.2%,18.1%,39.3%,-66.3% (active),,20%,37.4%,14.4%,-12% (active),26.7%,5.14% (active),8.53% (active),,5.02% (active),-7.02% (active),5.55% (active),11.6%
